Anthrax LF inh2: blocks Bacillus anthracis lethal factor protease; 0.12% of 360,000 active; multiplex microsphere protease cleavage assay, LF; inhibition, % at 10 µM; AID 588501
BoNT F protease: BoNT F light chain protease inhibition | Multiplex microsphere protease cleavage assay, flow cytometry | inhibition, % at 10 µM | 0.22% of 360,000 active | AID 588497; in the data active means inhibition above about 35%, passing the limit was not always enough; inconclusive means no clear call, values can overlap the other calls
Bead autofluor: counter-screen for toxin protease inhibitors: compound fluorescence. compound autofluorescence counterscreen, microsphere flow cytometry; stronger effect = higher value. fluorescence intensity (test concentration not listed). 3.1% of 360,000 active. AID 624483; in the data active means fluorescence intensity above about 16000; inconclusive means no clear call, values can overlap the other calls
MazEF act: MazEF (E. coli) toxin RNase activation | 0.32% of 350,000 active | activation, % at 20 µM | AID 504720 | FAM/BHQ RNA-DNA oligo cleavage fluorescence, 5 h | P0AE70; in the data active means activation above about 50%
BoNT-A LC inh2: inhibitors of Botulinum neurotoxin A light chain protease; inhibition, % at 10 µM; multiplex microsphere protease substrate cleavage, flow cytometry; 0.17% of 360,000 active
Of the large screens only hits and unclear results are named; the others gave an inactive call; ! = not active in a repeat. Hits are enriched below; roughly 3.7% of the tested compounds scored in any of these assays. Unless noted, no stated cut-off is given here; in the data, active means inhibition above about 30%; inconclusive means no clear call, values can overlap the other calls; inactive means below that.

O=S(=O)(CC(CN1CCCC1)N1CCCC1)c1ccc2ccccc2c1 (stereo unspecified)	Bead autofluor 26003
COc1ccc(C(=O)c2ccc(N3CCOCC3)c([N+](=O)[O-])c2)cc1	none
COc1cc2ccccc2nn1	none
c1ccc(Oc2ncnc3sccc23)cc1	none
CCN1CCCC1CN(Cc1cc2c(C)cc(C)cc2[nH]c1=O)C(=O)NC1CCCCC1 (stereo unspecified)	MazEF act 59
CCCCCCNC(=O)C(C#N)c1nc2ccccc2nc1N1CCCC1 (stereo unspecified)	MazEF act 370.0
Cc1ccc(/C(C#N)=C\c2ccc(N3CCOCC3)o2)cc1	none
C=CCN=C1NN=C(c2ccc3c(c2)OCCO3)CS1	none
Cc1ccc(C2(C)NC(=O)N(CC(=O)NNC(=O)c3ccoc3C)C2=O)cc1 (stereo unspecified)	none
Cn1c(CNC(=O)c2ccc(Cl)cc2)nnc1SCC(=O)Nc1sc2c(c1C#N)CCCC2	MazEF act 105.6
Cc1ccc(S(=O)(=O)N(C)c2ccc(C(=O)NCCc3ccccc3)cc2)cc1	none
Cc1ccc(O)c(C2=NCCNC(C(F)(F)C(F)F)=C2)c1	Bead autofluor 23315
O=C(O)CCS(=O)(=O)Cc1cccc(Cl)c1	Bead autofluor 23460
O=C(O)/C(=C/c1ccco1)NC(=O)c1ccccc1	none
Cn1c(=O)n(C)c2cc(N3CCCCC3)c(NC(=O)c3ccccc3)cc21	none
Cc1cc(N)ccc1N1CCCC1	none
COc1ccccc1OCCNC(=O)c1cc(F)c(F)cc1Cl	none
CCOC(=O)Cc1csc(NC(=O)c2ccco2)n1	Bead autofluor 20219
CSC(=O)CC(=O)NC(=O)c1ccccc1	Bead autofluor 25369
COc1cccc(CNC(=O)C2CCCN(S(=O)(=O)c3ccc4c(c3)C(C)(C)C(=O)N4C)C2)c1 (stereo unspecified)	none
Cc1ncc(CO)c(CO)c1OCC(O)CN1CCN(c2ccc(F)cc2)CC1 (stereo unspecified)	none (no result: MazEF act)
CCN1CCN(CC(O)COC(C)C)CC1 (stereo unspecified)	Bead autofluor 20191
COc1ccc(C(=O)NNC(=O)c2ccc3ccccc3n2)cc1	none
COc1cc(OC)cc(C(=O)Nc2cc(C)on2)c1	none
CCCN(Cc1ccc(C)cc1)C(=O)c1ccc(CNS(=O)(=O)c2ccc(C(C)=O)cc2)cc1	Bead autofluor inconclusive
CNC(=S)N1CCc2sccc2C1C (stereo unspecified)	none
N#C/C(=C\c1cn(-c2ccccc2)nc1-c1cc2ccccc2o1)c1nc2ccccc2[nH]1	MazEF act 741.4
O=C(NC1CCCCC1)NC1C2CC3CC(C2)CC1C3 (stereo unspecified)	none
O=C(Cn1nc(-c2ccccc2)ccc1=O)NCCN1CCN(c2cccc(Cl)c2)CC1	Bead autofluor 21385
CCN1C(=O)CSc2ccc(C(=O)NCc3ccco3)cc21	Bead autofluor 16140
O=C(O)CSc1nnc(-c2ccncc2)n1CCc1ccccc1	Bead autofluor 22072
Cc1cc(Cl)ccc1NC(=O)COC(=O)c1cc([N+](=O)[O-])ccc1N1CCOCC1	Bead autofluor 49183
CN1C(=O)/C(=C\c2ccco2)N=C1c1ccc(Cl)cc1Cl	none
CCCCN1C(=O)C2C3C=CC(C2C1=O)C1C2C(=O)N(CCCC)C(=O)C2C31 (stereo unspecified)	none
COc1ccc(OCc2cccc(C(=O)Nc3cc(C)on3)c2)cc1	Bead autofluor 22339
CN(C)C(Cc1ccc(C#N)cc1)C(=O)c1ccccc1 (stereo unspecified)	none
O=C(Nc1cccc(S(=O)(=O)N2CCCCC2)c1)C1CC1	none
COc1ccc(C(CNC(=O)c2ccc(-c3ccccc3Cl)o2)N2CCCC2)cc1 (stereo unspecified)	none
Cc1ccccc1OCc1nc2ccccc2[nH]1	none
COc1ccc(CNC(=O)CN2c3ccccc3S(=O)(=O)c3ccccc32)cc1	none
COC(=O)CN(c1nc(C)c(Br)c(OC)n1)S(=O)(=O)c1ccccc1	none
Oc1csc(Cc2nc(-c3ccccc3F)cs2)n1	none
CC(C)(C)c1ccc(N2C(=O)Cc3c2nc(N)c(C#N)c3N)cc1	Anthrax LF inh2 inconclusive, BoNT F protease inconclusive, Bead autofluor inconclusive, BoNT-A LC inh2 inconclusive
FC(F)(F)c1cccc(Oc2ccc3c(C(F)(F)F)cc(C(F)(F)F)nc3n2)c1	Bead autofluor 21842, BoNT-A LC inh2 inconclusive
Cc1ccc(S(=O)(=O)c2cc3c(=O)n4cccc(C)c4nc3n(C3CCCCC3)c2=N)cc1	MazEF act 52.5
CNC(=O)c1sc(-c2ccccc2)nc1C	none
COc1c(OC(C)=O)ccc(/C=C/c2ccc3ccccc3n2)c1[N+](=O)[O-]	Bead autofluor 23285
Nc1c(C(=O)NCc2ccc3c(c2)OCO3)nnn1CC(=O)Nc1ccc(Br)cc1	MazEF act 90
CNC(=O)CN(C)S(=O)(=O)c1ccc(F)cc1	Bead autofluor 23131, BoNT-A LC inh2 inconclusive
Cc1cc(C)n2nc(C(=O)N/N=C/c3ccco3)nc2n1	BoNT F protease inconclusive, BoNT-A LC inh2 inconclusive
CNc1c(NS(=O)(=O)c2cc(OC)ccc2OC)c(=O)oc2ccccc12	none
Cc1ccc(NC(=O)CC2NCCNC2=O)cc1Cl (stereo unspecified)	none
COC(=O)c1ccccc1NC(=O)c1ccco1	none
CCCCc1nnc(NC(=O)CSc2nc(=O)cc(N)n2-c2cccc(C)c2)s1	Bead autofluor 16503
C=CCN1C(=O)C2(/C(=C(\O)c3ccc4c(c3)OCCO4)C(=O)C(=O)N2CCCOC)c2ccccc21 (stereo unspecified)	Bead autofluor 23166
Cn1c(SCC(=O)Nc2ccc3nc(SCC(=O)N4CCCC4)sc3c2)nnc1-c1ccc(N)cc1	none
Cc1ccc(NC(=O)CN(C)C(=O)c2ccc(NS(=O)(=O)c3ccc4[nH]c(=O)[nH]c4c3)cc2)cc1	none
O=C(O)c1ccc(-c2ccccc2)[nH]1	Bead autofluor 22282
O=C(c1cc(-c2cccs2)nc2ccccc12)N1CCN(S(=O)(=O)c2cccc(F)c2)CC1	none
CCOC(=O)N1CCC(Nc2c(Nc3cccc(CC)c3)c(=O)c2=O)CC1	Bead autofluor 18932
CCN(CC)S(=O)(=O)c1ccc(C(=O)NCc2cccs2)cc1	Bead autofluor 21571
CCOC(=O)c1oc2ccccc2c1NC(=O)c1ccc(S(=O)(=O)N(C)C)cc1	Bead autofluor 20341
CC(C)(C)OC(=O)NC(CCCCNC=O)C(=O)O (stereo unspecified)	Bead autofluor 23419
CCCCCn1c(=O)c(C(=O)c2ccccc2)nc2ccccc21	Bead autofluor 18403, BoNT-A LC inh2 inconclusive
CCOc1ccc(C(=O)NC2CCN(S(=O)(=O)c3ccccc3)CC2)cc1	BoNT F protease 37.5
O=C(Nc1ccc(Oc2nnc(-c3ccccc3)c3ccccc23)cc1)c1ccccc1	none
COC(=O)C(c1cc(OC)c(O)c(OC)c1)(N1CCNC(C)C1)C(F)(F)F (stereo unspecified)	Bead autofluor 18737
CCn1c(=N)c(S(=O)(=O)c2ccccc2)cc2c(=O)n3ccccc3nc21	MazEF act 228.2

Compound activity as filed in PubChem.
